For 21 compounds, Potency, activation and activity change, negative = inhibition results are on record in PubChem BioAssay (NCATS).

Assay [1] has as its target Rap guanine nucleotide exchange factor 3 (Homo sapiens) (UniProt O95398). In words: Confirmatory qHTS for antagonist of cAMP-regulated guanine nucleotide exchange factor 3 (EPAC1) (AID 1645880). Further: nearly all actives have a fitted effect of over 55% in size. Further: potency means the concentration at half of the fitted maximal effect. The procedure, abridged: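 Nucleotide exchange uses 100 nM EPAC1, 250 nM RAP1B-BODIPY-GDP and 50 uM GDP, with compounds in a concentration-titration series. After 5 min at room temperature, fluorescence (480 nm ex/540 nm em) is read every 5 min for 30 min. Data are normalized to control ATA and DMSO.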

For assay [2] the target is unchanged. In words: Confirmatory qHTS for agonist of cAMP-regulated guanine nucleotide exchange factor 3 (EPAC1) (AID 1645881).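 Further: EPAC1 catalysed release of BODIPY-GDP from Rap1B seen as fluorescence loss; 100% = effect of cAMP agonist control; nearly all actives have a fitted effect of over 75% in size.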
Assay [3] addresses Rap guanine nucleotide exchange factor 4 (Homo sapiens) (UniProt Q8WZA2). The assay can be described thus: Confirmatory qHTS for agonist of cAMP-regulated guanine nucleotide exchange factor 4 (EPAC2) (AID 1645884).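 Further: nucleotide exchange releases bodipy-GDP from Rap1 and this lowers its fluorescence; on the % scale 0 is the no-effect control and ±100 the full control effect; nearly all actives have a fitted effect of over 65% in size.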 For orientation: In qHTS, concentration-response curves come from the screen itself.
For assay [4] the target is unchanged. In words: Confirmatory qHTS for antagonist of cAMP-regulated guanine nucleotide exchange factor 4 (EPAC2) (AID 1645885). Further: nearly all actives have a fitted effect of over 25% in size. Further: potency means the concentration at half of the fitted maximal effect. On activity change, negative = inhibition: on the % scale 0 is the no-effect control and ±100 the full control effect.
Assay [5] concerns the target Rap guanine nucleotide exchange factor 3 (Homo sapiens) (UniProt O95398). In words: Counterscreen qHTS for antagonist of cAMP-regulated guanine nucleotide exchange factor 3 (EPAC1) (AID 1645888).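 Further: fluorescence loss as bound BODIPY-GDP is released from Rap1B; % of control where 0% means no effect.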 Put shortly:
(§1)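 Rap1B-BODIPY-GDP 250 nM + GDP 50 uM; cpds 7-pt, final 9.74 nM–152 uM (activator mode) or from 7.32 nM upwards (inhibitor mode); RT; FI 480/540 nm at 5 and 30 min, then ± cAMP, reread.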
(In general: The purpose of a counterscreen is to sort out artefacts and off-target activity.)

Assay [6] shares this target. The assay can be described thus: Counterscreen qHTS for agonist of cAMP-regulated guanine nucleotide exchange factor 3 (EPAC1) (AID 1645889). Further: nearly all actives have a fitted effect of over 40% in size. Further: potency means the concentration at half of the fitted maximal effect. On activation: % of control where 0% means no effect. Put shortly: as §1

Each structure is given as a SMILES string. Inconclusive results are not listed. A number with no mark means an inactive call. Calls of active or inactive are those of the source. The call rests on the fitted dose curve; in most records, active means well fitted curve in the direction sought with a large enough effect; inconclusive means small, poorly fitted or top-dose-only effect, or another doubt; inactive means no such curve, though single readings can be large; an effect the other way counts as inactive or inconclusive.

Rap guanine nucleotide exchange factor 3 (Homo sapiens), sequence (O95398 whole entry, looked up): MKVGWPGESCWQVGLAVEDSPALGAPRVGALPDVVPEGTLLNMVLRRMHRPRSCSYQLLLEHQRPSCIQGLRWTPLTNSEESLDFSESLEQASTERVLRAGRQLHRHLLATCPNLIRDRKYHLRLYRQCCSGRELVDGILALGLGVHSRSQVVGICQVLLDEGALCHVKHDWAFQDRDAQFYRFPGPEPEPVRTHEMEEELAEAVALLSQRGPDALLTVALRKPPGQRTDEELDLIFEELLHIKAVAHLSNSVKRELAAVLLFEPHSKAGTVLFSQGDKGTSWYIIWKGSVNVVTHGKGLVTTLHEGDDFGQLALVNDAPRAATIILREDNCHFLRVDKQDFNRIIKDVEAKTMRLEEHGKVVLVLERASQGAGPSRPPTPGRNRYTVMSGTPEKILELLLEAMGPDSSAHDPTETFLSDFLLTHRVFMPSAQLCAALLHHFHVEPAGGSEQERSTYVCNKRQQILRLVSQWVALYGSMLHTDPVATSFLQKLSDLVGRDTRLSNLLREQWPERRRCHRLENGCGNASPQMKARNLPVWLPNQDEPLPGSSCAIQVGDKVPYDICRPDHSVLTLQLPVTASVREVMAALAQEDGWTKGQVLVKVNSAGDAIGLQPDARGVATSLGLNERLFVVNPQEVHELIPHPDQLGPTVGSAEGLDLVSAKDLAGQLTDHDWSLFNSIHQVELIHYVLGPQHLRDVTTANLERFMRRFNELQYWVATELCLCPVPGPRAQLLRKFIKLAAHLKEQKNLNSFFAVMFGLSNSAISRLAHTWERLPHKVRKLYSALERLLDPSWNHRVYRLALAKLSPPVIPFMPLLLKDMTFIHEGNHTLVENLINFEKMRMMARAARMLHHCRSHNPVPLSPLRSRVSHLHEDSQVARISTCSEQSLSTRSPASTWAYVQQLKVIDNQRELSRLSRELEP
Rap guanine nucleotide exchange factor 4 (Homo sapiens), sequence (Q8WZA2 whole entry, looked up): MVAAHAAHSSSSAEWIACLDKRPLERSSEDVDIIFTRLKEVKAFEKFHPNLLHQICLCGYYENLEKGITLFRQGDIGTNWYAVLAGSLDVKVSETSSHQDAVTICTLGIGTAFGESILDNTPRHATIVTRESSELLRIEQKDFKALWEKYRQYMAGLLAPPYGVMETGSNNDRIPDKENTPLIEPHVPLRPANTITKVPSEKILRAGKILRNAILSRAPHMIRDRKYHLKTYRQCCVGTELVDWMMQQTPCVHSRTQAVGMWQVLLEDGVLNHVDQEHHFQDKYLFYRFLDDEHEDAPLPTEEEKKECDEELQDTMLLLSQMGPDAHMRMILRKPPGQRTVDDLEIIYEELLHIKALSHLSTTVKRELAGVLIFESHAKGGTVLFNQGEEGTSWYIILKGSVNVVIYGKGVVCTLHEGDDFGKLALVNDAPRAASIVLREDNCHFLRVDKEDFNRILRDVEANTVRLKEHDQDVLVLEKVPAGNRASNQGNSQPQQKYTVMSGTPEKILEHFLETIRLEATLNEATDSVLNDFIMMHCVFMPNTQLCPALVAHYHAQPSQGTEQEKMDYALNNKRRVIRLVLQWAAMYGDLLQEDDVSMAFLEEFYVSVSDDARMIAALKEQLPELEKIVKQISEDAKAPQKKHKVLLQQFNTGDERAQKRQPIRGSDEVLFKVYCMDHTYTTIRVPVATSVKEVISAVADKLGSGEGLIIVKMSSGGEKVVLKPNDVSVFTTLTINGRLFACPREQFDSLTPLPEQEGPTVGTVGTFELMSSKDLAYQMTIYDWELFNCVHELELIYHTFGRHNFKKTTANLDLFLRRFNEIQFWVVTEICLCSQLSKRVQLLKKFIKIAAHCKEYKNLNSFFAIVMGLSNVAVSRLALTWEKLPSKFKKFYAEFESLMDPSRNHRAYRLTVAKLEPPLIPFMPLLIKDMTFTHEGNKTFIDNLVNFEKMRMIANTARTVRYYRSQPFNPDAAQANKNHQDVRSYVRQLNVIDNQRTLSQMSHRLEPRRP

As to `Cn1cc([C@]2(O)C(=O)Nc3ccc(F)cc32)c2ccccc21`, the Potency result in assay [1], in assay [2] and in assay [4] was “inactive” in each case. The activation in assay [3] was -4.66% [at 17.1 µM, percent relative to cAMP agonist control]; in assay [6], 12.7% [at 30.8 µM]. Also, in assay [5], the activity change, negative = inhibition was -17.1% [at 30.8 µM].

Consider `CC(=O)N1CCc2cc(Br)cc(S(=O)(=O)NCCCN(C)Cc3ccccc3)c21`, for which the Potency entry in assay [1], in assay [2], in assay [3], in assay [5] and in assay [6] was “inactive” throughout. Also, in assay [4], the Potency is 23.9 µM (active).

Consider `Fc1cccc(Cc2c(-c3ccccc3)nc3ccc(Cl)cn23)c1`, for which the Potency entry in assay [1], in assay [2], in assay [3], in assay [4], in assay [5] and in assay [6] was “inactive” each time.

Consider `COC(=O)CC1(C(=O)OC)Oc2ccc(Br)cc2C(=O)N1c1cc(Cl)cc(Cl)c1` (stereo unspecified), for which the Potency entry in assay [1] and in assay [2] was “inactive” in each case. Further, in assay [3], the activation is 5.41% [at 17.1 µM, percent relative to cAMP agonist control]. Moreover, the Potency was 2.13 µM (active) in assay [4] and 0.0282 µM (active) in assay [6]. For the same compound, in assay [5], the activity change, negative = inhibition was -4.58% [at 30.8 µM].

`O=C(O)c1ccc(N/N=C/c2c(F)cccc2Cl)cc1`: the Potency result in assay [1], in assay [2] and in assay [4] was “inactive” throughout. The activation is 2.99% [at 17.1 µM, percent relative to cAMP agonist control] in assay [3] and 3.47% [at 30.8 µM] in assay [6]. Besides, the activity change, negative = inhibition in assay [5] was -2.2% [at 30.8 µM].

In the case of `CC(=O)NC(C)c1nc2ccccc2n1Cc1ccccc1Cl` (stereo unspecified), the Potency entry in assay [1], in assay [2], in assay [3], in assay [4], in assay [5] and in assay [6] was “inactive” in each case.

Regarding `COc1cc(CCc2ccccc2)c(C(=O)O)c(O)c1CC=C(C)C`, the Potency in assay [1] was 42.6 µM (active). For the same compound, the Potency entry in assay [2], in assay [3], in assay [4], in assay [5] and in assay [6] was “inactive” each time.

Turning to `CCc1ccc(/C=C2\SC(=S)N(CCC(=O)Nc3cc(C)on3)C2=O)cc1`, the Potency result in assay [1], in assay [2], in assay [3], in assay [4], in assay [5] and in assay [6] was “inactive” throughout.

Consider `CCc1ccc(OCCCSc2nc(-c3ccc(C(C)(C)C)cc3)nc3cc(=O)[nH]n23)cc1`, for which, in assay [1], the Potency was 42.6 µM (active). In addition, the Potency result in assay [2], in assay [3], in assay [4], in assay [5] and in assay [6] was “inactive” throughout.

For `COC(=O)C(CC(=O)c1ccc(C)cc1)n1cccn1` (stereo unspecified), the Potency entry in assay [1], in assay [2], in assay [3], in assay [4], in assay [5] and in assay [6] was “inactive” each time.

`Cc1ccc(-c2csc(N=C(N)N)n2)cc1`: the Potency result in assay [1], in assay [2] and in assay [4] was “inactive” in each case. The activation in assay [3] is 2.77% [at 17.1 µM, percent relative to cAMP agonist control]; in assay [6], 9.63% [at 30.8 µM]. The activity change, negative = inhibition in assay [5] was -10% [at 30.8 µM].

For `CCC(C(=O)OC)n1c(-c2ccccc2)nc2ccccc2c1=O` (stereo unspecified), the Potency entry in assay [1], in assay [2], in assay [3], in assay [5] and in assay [6] was “inactive” each time. The Potency in assay [4] was 19 µM (active).

For the compound `S=C(NCCCN1CCOCC1)Nc1cccc(-c2nnc3n2CCCCC3)c1`, the Potency entry in assay [1], in assay [2], in assay [3], in assay [4], in assay [5] and in assay [6] was “inactive” in each case.

Turning to `O=[N+]([O-])c1cc([N+](=O)[O-])c2oc(-c3ccccc3)c(Br)c2c1O`, the Potency in assay [1] is 2.69 µM (active); in assay [4], 3.01 µM (active). The Potency entry in assay [2], in assay [3], in assay [5] and in assay [6] was “inactive” throughout.

`Cc1cc2oc(=O)c3c(c2cc1OC(=O)c1ccco1)CCCC3`: the Potency entry in assay [1], in assay [2], in assay [3], in assay [4], in assay [5] and in assay [6] was “inactive” each time.

As to `O=C(Cn1cnc2scc(-c3cccc([N+](=O)[O-])c3)c2c1=O)NCc1ccco1`, in assay [1], the Potency is 37.9 µM (active). In addition, the Potency result in assay [2], in assay [3], in assay [4], in assay [5] and in assay [6] was “inactive” throughout.

`CNC(=O)NC(=O)C(NC1CCCc2ccccc21)c1ccccc1` (stereo unspecified): the Potency result in assay [1], in assay [2], in assay [3], in assay [5] and in assay [6] was “inactive” each time. Besides, the Potency in assay [4] was 47.8 µM (active).

As for `CN(C)c1ccc(C(O)c2cc3ccccc3s2)cc1` (stereo unspecified), the Potency entry in assay [1], in assay [2], in assay [3], in assay [4], in assay [5] and in assay [6] was “inactive” in each case.

On to `COc1ncc(-c2c(-c3ccccc3OC)sc3ccccc23)cn1`, for which the Potency result in assay [1], in assay [2] and in assay [4] was “inactive” throughout. For the same compound, the activation in assay [3] was -3.13% [at 17.1 µM, percent relative to cAMP agonist control]; in assay [6] it was 15.7% [at 30.8 µM]. Further, the activity change, negative = inhibition in assay [5] is -4.66% [at 30.8 µM].

Take `N#Cc1c(-c2ccccc2)nc(SCC(=O)N2c3ccccc3Sc3ccccc32)[nH]c1=O`: the Potency in assay [1] was 19 µM (active). Also, the Potency result in assay [2], in assay [3], in assay [4], in assay [5] and in assay [6] was “inactive” in each case.

Regarding `Cc1[nH]c2ccccc2c1C(=O)C(C)OC(=O)c1ccc(Cl)nc1` (stereo unspecified), the Potency result in assay [1], in assay [2] and in assay [4] was “inactive” throughout. Moreover, the activation in assay [3] is 9.38% [at 17.1 µM, percent relative to cAMP agonist control]; in assay [6], 19.4% [at 30.8 µM]. Further, in assay [5], the activity change, negative = inhibition was -3.94% [at 30.8 µM].
